Targets with a hit are over-represented here; the source holds about 7,900 in all. About 0.6% of all pairs of compound and target were hits. Values without a mark were called inactive.

Common to all, as to assay: log2 fold change, soluble protein after heating vs DMSO (PISA); higher = thermal stabilisation; K562 cells, 10 uM, 30 min; active = over 0.2 and 3.5 SD of the protein, either way, in both replicates (recomputed)
Compound in one test: Cc1ccc(NC(=O)c2ccc(CN3CC[C@H](N(C)C)C3)c(C(F)(F)F)c2)cc1Nc1nccc(-c2cncnc2)n1 [bafetinib]
The method, boiled down: (§1)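 Soluble protein was quantified by TMTpro 16plex LC-MS/MS after channel sums were equalised. It was obtained as the supernatant after 21,000xg for 90 min from pooled aliquots of K562 cells (2×10^6 cells/mL, 10 μM compound, 30 min) heated for 3 min across 48°C-58°C and extracted in PBS with 0.5% NP-40 at 4°C. Thermal stability values are relative to control samples and come from duplicates. They are given as log2 fold changes.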

Compound in test [1]: Cc1cccc(CC(=O)N2CCc3c2ccc(-c2cn(C)c4ncnc(N)c24)c3F)n1
The method, boiled down:
as §1

Compound in another test: Cc1cn(-c2cc(NC(=O)c3ccc(C)c(Nc4nccc(-c5cccnc5)n4)c3)cc(C(F)(F)F)c2)cn1 [nilotinib]
The method, boiled down: as §1

Compound in test [2]: Cc1nc(Nc2n[nH]c3c2CN(C(=O)N[C@H](CN(C)C)c2ccccc2)C3(C)C)c2sccc2n1
The method, boiled down:
as §1

Compound in another test: Cc1nc(Nc2ncc(C(=O)Nc3c(C)cccc3Cl)s2)cc(N2CCN(CCO)CC2)n1 [dasatinib]
The method, boiled down:
as §1

Compound in test [3]: Cc1ncc(-c2ccnc(Nc3ccc(S(C)(=O)=O)cc3)n2)n1C(C)C
The method, boiled down:
as §1

Compound in test [4]: Cn1cc(-c2ccc3c(c2)CCN3C(=O)Cc2cccc(C(F)(F)F)c2)c2c(N)ncnc21
The method, boiled down:
as §1

Compound in test [5]: Cn1cc(-c2ccc3nnc(C(F)(F)c4ccc5ncccc5c4)n3n2)cn1
The method, boiled down:
as §1

Compound in the next test: Cn1cncc1[C@@](N)(c1ccc(Cl)cc1)c1ccc2c(c1)c(-c1cccc(Cl)c1)cc(=O)n2C [tipifarnib]
The method, boiled down: as §1

Compound in a further test: FC(F)(F)c1ccc(/C=C/c2nc(COc3ccc(CCCCn4ccnn4)cc3)co2)cc1 [mubritinib]
The method, boiled down:
as §1

Compound in test [6]: NC(=O)Nc1cc(-c2cccc(F)c2)sc1C(=O)N[C@H]1CCCNC1
The method, boiled down: as §1

Compound in test [7]: NC(=O)c1cnc(N[C@@H]2CCCC[C@@H]2N)nc1Nc1cccc(-n2nccn2)c1
The method, boiled down: as §1

Compound in test [8]: NC1(c2ccc(-c3nc4ccn5c(=O)[nH]nc5c4cc3-c3ccccc3)cc2)CCC1
The method, boiled down:
as §1

Compound in test [9]: NCC(=O)Nc1ccc(-n2nc(C(F)(F)F)cc2-c2ccc3c(ccc4ccccc43)c2)cc1
The method, boiled down: as §1

Compound in a further test: Nc1ccccc1NC(=O)c1ccc(CNC(=O)OCc2cccnc2)cc1 [entinostat]
The method, boiled down:
as §1

Compound in another test: O=C(CCCCCCC(=O)Nc1ccccc1)NO [vorinostat]
The method, boiled down:
as §1

Compound in a further test: O=C(CCCCCCNC(=O)c1cnc(N(c2ccccc2)c2ccccc2Cl)nc1)NO [citarinostat]
The method, boiled down:
as §1

Compound in a further test: O=C(O)c1ccc2c(c1)nc(Nc1cccc(Cl)c1)c1ccncc12 [silmitasertib]
The method, boiled down: as §1

Compound in test [10]: O=C1NC(=O)C(c2cnc3ccccn23)=C1c1cn2c3c(cc(F)cc13)CN(C(=O)N1CCCCC1)CC2
The method, boiled down:
as §1

Compound in test [11]: c1cc(OCCN2CCCCC2)cc(-c2n[nH]c3ccc(-c4nnc[nH]4)cc23)c1
The method, boiled down:
as §1

Chain of UniProt O75792 (O75792 whole entry, looked up): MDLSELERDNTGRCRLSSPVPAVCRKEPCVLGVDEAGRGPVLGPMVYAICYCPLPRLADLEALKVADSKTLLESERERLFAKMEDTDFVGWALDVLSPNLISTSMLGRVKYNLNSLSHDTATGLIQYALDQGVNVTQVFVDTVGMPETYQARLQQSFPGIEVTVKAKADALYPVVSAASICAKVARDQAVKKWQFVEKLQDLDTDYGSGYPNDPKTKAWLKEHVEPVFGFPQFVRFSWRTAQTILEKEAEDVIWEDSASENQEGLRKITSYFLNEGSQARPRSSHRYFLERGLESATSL
Chain of UniProt Q15050 (Q15050 whole entry, looked up): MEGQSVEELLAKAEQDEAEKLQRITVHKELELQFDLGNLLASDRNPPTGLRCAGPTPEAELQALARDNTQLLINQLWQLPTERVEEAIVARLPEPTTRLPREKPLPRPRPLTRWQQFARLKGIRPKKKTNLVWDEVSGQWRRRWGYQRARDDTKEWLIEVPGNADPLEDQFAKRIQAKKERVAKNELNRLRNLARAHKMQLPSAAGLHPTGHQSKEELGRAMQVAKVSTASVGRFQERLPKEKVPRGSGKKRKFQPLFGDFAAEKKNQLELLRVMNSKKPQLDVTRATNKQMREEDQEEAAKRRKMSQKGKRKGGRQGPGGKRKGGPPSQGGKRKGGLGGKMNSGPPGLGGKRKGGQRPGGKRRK
Chain of UniProt Q96T51 (Q96T51 whole entry, looked up): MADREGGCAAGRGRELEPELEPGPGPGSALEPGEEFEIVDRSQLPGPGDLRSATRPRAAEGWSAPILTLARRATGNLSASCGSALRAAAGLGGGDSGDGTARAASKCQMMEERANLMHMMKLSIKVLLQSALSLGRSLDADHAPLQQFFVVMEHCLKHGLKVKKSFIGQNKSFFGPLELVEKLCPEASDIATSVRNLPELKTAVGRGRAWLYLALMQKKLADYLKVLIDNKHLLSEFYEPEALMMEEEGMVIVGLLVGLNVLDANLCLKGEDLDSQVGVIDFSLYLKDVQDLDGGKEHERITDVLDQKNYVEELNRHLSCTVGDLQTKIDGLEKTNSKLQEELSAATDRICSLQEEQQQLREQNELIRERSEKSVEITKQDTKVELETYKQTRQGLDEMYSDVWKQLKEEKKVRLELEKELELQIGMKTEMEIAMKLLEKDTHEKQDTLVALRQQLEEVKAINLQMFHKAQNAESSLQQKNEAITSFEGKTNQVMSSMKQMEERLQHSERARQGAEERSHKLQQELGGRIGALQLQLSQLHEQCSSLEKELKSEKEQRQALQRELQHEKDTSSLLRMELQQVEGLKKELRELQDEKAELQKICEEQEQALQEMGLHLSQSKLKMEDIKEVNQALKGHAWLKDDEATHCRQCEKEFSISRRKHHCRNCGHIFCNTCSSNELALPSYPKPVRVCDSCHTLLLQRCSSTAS
Chain of UniProt Q8NBX0 (Q8NBX0 whole entry, looked up): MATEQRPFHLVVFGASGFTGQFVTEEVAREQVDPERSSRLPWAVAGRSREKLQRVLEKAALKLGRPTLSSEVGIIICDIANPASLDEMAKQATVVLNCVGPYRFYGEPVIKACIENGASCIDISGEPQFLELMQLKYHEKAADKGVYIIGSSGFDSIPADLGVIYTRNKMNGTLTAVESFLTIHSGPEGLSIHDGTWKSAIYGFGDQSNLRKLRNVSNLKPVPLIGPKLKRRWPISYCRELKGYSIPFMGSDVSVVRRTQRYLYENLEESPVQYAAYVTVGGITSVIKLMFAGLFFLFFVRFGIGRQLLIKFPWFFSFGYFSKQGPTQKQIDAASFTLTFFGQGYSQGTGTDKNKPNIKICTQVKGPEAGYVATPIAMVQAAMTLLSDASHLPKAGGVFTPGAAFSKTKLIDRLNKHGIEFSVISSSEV

As to SCCPDH (UniProt Q8NBX0), the log2 fold change is 0.161 with bafetinib; -0.046 in test [1]; 0.189 with nilotinib; 0.019 in test [2]; 0.008 in the test with dasatinib; 0.174 in test [3]. For the same target, the log2 fold change in [4] was 0.273; in [5], -0.074; with tipifarnib, 0.419 (active); in the test with mubritinib, 0.104; in test [6], -0.113; in [7], -0.056. The log2 fold change in [8] is 0.045; in test [9], -0.024; with entinostat, -0.071; with vorinostat, 0.062; with citarinostat, 0.199; with silmitasertib it was -0.004. For the same target, the figures for the log2 fold change in [10] and in test [11] were 0.123 and 0.33, respectively.

In the case of RRS1 (UniProt Q15050), the log2 fold change is 0.121 with bafetinib; -0.125 in test [1]; -0.024 with nilotinib; 0.073 in test [2]; 0.161 with dasatinib; 0.267 in [3]. The log2 fold change in [4] is -0.431; in test [5], -0.165; with tipifarnib, 0.105; with mubritinib, -0.226; in test [6], 0.06; in [7], 0.143. The log2 fold change was 0.233 in test [8]; 0.211 in [9]; -0.087 with entinostat; -0.063 in the test with vorinostat; -0.081 in the test with citarinostat; 0.291 in the test with silmitasertib. Moreover, the log2 fold change in test [10] was 0.438; in test [11], -0.107.

As for RNASEH2A (UniProt O75792), the log2 fold change with bafetinib was -0.111; in [1], -0.303 (active); in the test with nilotinib, -0.025; in test [2], 0.024; with dasatinib, -0.159; in [3], -0.047. Besides, the log2 fold change in test [4] is 0.056; in test [5], 0.038; with tipifarnib it was -0.003; with mubritinib, 0.059; in test [6] it was -0.017; in test [7] it was -0.06. Also, the log2 fold change in test [8] was -0.181; in [9], -0.109; in the test with entinostat it was 0.037; in the test with vorinostat, -0.145; with citarinostat, 0.015; in the test with silmitasertib, 0.014. In addition, the values for the log2 fold change in [10] and in [11] were -0.208 and -0.015, respectively.

For RUFY1 (UniProt Q96T51), the log2 fold change with bafetinib was -0.052; in test [1], 0.077; in the test with nilotinib, -0.066; in [2], -0.086; with dasatinib, -0.11; in test [3] it was 0.067. The log2 fold change in test [4] was -0.061; in test [5], 0.05; in the test with tipifarnib, -0.062; with mubritinib, -0.001; in test [6], 0.06; in test [7], -0.057. In addition, the log2 fold change in test [8] is -0.086; in test [9], -0.101; in the test with entinostat it was 0.05; with vorinostat, 0.031; in the test with citarinostat, 0.032; with silmitasertib, 0.11. The values for the log2 fold change in test [10] and in test [11] were 0.038 and -0.037, respectively.

The record behind these values is the supplement of paper PMC10849652.
